Measured values taken from PubChem BioAssay AID1813 (Broad Institute, 2009).
The whole screen tested about 300,000 compounds, of which about 2,500 (0.83%) were called active. The sample as a whole holds a higher share of actives than the screen did. A number with no mark means an inactive call. Cut-off read from the data, not from the text of the source: active = inhibition above about 60%; inconclusive = no clear call, values can overlap the other calls; inactive = below that.

Experiment: MLPCN primary screen, SNCA 5' untranslated region (AID 1813);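 note: H4 neuroglioblastoma cells stably carrying SNCA 5'UTR luciferase fusion; 0% = DMSO wells and 100% = positive control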
Settings: alpha-synuclein 5'UTR reporter, inhibitor activity; hits give high values; tested at 7.5 µM
In the case of `CC(C)n1cnc2c(Nc3cccc(Cl)c3)nc(N(CCO)CCCO)nc21`, the inhibition is reported as 64.7% (active). `c1ccc(NCc2cccc3ccccc23)nc1` gave an inhibition of 19.1%. `COc1ccc(S(=O)(=O)Nc2ccc3c(c2)OCO3)cc1Cl` showed an inhibition of -17.5%. `CCC1CO/C(=C(\C(=C(Cl)Cl)N2CCOCC2)[N+](=O)[O-])N1` (stereo unspecified) showed an inhibition of -4.02%. Work on `S=C(c1ccccc1)N1CCCC1` yielded an inhibition of 4.96%. In the case of `COC(=O)c1ccc(NS(=O)(=O)c2cc3c4c(c2)C(C)C(=O)N4CCC3)cc1` (stereo unspecified), the inhibition is reported as 8.87%. For `Cc1ccc(-n2c(O)c(C=Nc3ccc(S(=O)(=O)Nc4ncccn4)cc3)c3ccccc3c2=O)cc1C`, the inhibition was 13.1%. Molecule `O=C(Cc1ccc(-n2c(=O)c3sccc3n(Cc3ccc(F)cc3)c2=O)cc1)NCc1ccco1` has an inhibition of 11.3%. `COCC(=O)N=Nc1c(O)[nH]c2ccccc12` showed an inhibition of 3.62%. `CCOc1ccccc1NC(=O)Cc1cccs1` showed an inhibition of 19.4%. Molecule `Cc1cn(C2C=CC(CO)O2)c(=O)[nH]c1=O` (stereo unspecified) has an inhibition of -0.0254%. In the case of `O=[N+]([O-])c1ccc2[nH]c3c(c2c1)CCCC3O` (stereo unspecified), the inhibition is reported as 10.7%. For `S=c1[nH]c(-c2cccs2)cn1-c1ccccc1`, the inhibition was -60.3%. Molecule `Cc1ccc(-c2cc(=O)c3ccc(F)cc3[nH]2)cc1` has an inhibition of -68.9%. For `CC(C)c1ccc(Cc2nnc(NCCCO)[nH]c2=O)cc1`, the inhibition was -13.1%. Molecule `COc1ccc2c(c1)cc1n2CCN=C1NN` has an inhibition of -27.8%. For `O=C(CN1CCN(c2ccccn2)CC1)N1CCc2ccccc21`, the inhibition was -26.8%. In the case of `O=C(CN1C(=O)c2ccccc2S1(=O)=O)N1CCc2ccccc21`, the inhibition is reported as 93.5% (active). Work on `Cc1ccc(S(=O)(=O)N2CCCCC2)cc1C(=O)N(C)CC(=O)Nc1cccc(F)c1` yielded an inhibition of 11%. In the case of `COc1ccc(Cc2nnc(N/N=C/c3ccccc3O)[nH]c2=O)cc1OC`, the inhibition is reported as 91.4% (active). In the case of `CN1CCN(CCCNC(=O)c2ccc(/C=C3\Oc4ccccc4N(Cc4ccc(Cl)cc4)C3=O)cc2)CC1`, the inhibition is reported as 96.5% (active). `COc1ccc(-n2nnnc2SCc2nc(N)nc(N3CCOCC3)n2)cc1` gave an inhibition of 13.4%. Work on `CC1=NNC(=O)C1Cc1c(Cl)cccc1Cl` (stereo unspecified) yielded an inhibition of 27%. With `Cc1cc(C)n(-c2c(F)c(F)c(COC(=O)c3ccccc3)c(F)c2F)n1` the inhibition was 6.91%. Work on `Cc1ccc(NC(=O)CCC(=O)c2ccc(Br)cc2)cc1` yielded an inhibition of 1.65%. Work on `CC1CCCN(S(=O)(=O)c2ccc(C(=O)Nc3nnc(-c4ccncc4)o3)cc2)C1` (stereo unspecified) yielded an inhibition of -13.6%. For `COC(=O)c1sc(NC(=O)c2ccc(OC)cc2OC)nc1C`, the inhibition was 101% (active). With `CN(CC(=O)NCc1ccncc1)S(=O)(=O)c1ccc(Br)cc1` the inhibition was -15.9%. Molecule `O=C1C(=O)N(CCCO)C(c2ccccc2)/C1=C(\O)c1ccc(Br)cc1` (stereo unspecified) has an inhibition of 4.06%. `CCCOc1cccc(C(=O)Nc2nnn(CCC)n2)c1` gave an inhibition of -87.6%. Work on `FC(F)(F)c1cnc(Oc2ccccc2-c2nnc(-c3ccc(Cl)cc3)o2)c(Cl)c1` yielded an inhibition of -1.16%. With `CC1CC(C)CN(C(=O)C2CC(=O)N(c3ccc(F)cc3)C2)C1` (stereo unspecified) the inhibition was 10.4%. `Cc1onc(-c2ccccc2Cl)c1C(=O)NCCn1ccc2ccccc21` showed an inhibition of 29.7%. With `CCCOc1ccc(C(=O)C(CCC(CNCC)C(=O)c2ccc(OCCC)cc2)CNCC)cc1` (stereo unspecified) the inhibition was 107% (active). With `C/C(=N\NC(=O)c1ccccc1F)c1ccccn1` the inhibition was 83% (active). `Cc1noc(C)c1/C=N/Nc1ccc2ccccc2n1` showed an inhibition of -146%. For `O=S(=O)(NCc1ccc(Cl)cc1Cl)c1cccs1`, the inhibition was -22.7%. In the case of `COC(=O)c1c(NC(=O)COc2ccc(Cl)cc2Cl)sc2c1CC(C)(C)NC2(C)C`, the inhibition is reported as 102% (active). In the case of `CC1CCCCN1S(=O)(=O)c1ccc(C(=O)Nc2nnc(-c3cccs3)o2)cc1` (stereo unspecified), the inhibition is reported as 89.9% (active). With `COc1ccc(-c2cn3ccc(C)cc3n2)cc1` the inhibition was 92.2% (active). In the case of `N#C/C(=C\c1cccnc1)C(=O)Nc1ccc(SC(F)F)cc1`, the inhibition is reported as 1.4%. For `Cc1cccn2c(=O)c3cc(C(=O)NCCN4CCOCC4)c(=N)n(Cc4cccnc4)c3nc12`, the inhibition was 97% (active). Molecule `C/C(=N\Nc1nc2ccccc2[nH]1)c1cccs1` has an inhibition of -116%. For `COc1ccc(Br)c2c1C(=O)CC2`, the inhibition was 8.26%. For `CC(C)CNC(=O)COC(=O)c1ccccc1OCC(=O)Nc1ccc(Br)cc1`, the inhibition was 1.89%. Molecule `CCOc1cc(/C=N/NC(=O)CN2CCCCC2)ccc1O` has an inhibition of 1.96%. `Cc1ccc(CNC(=O)c2ccc3c(c2)S(=O)(=O)c2ccccc2C3=O)cc1` gave an inhibition of 5.46%. Work on `CCc1nc2cccnc2n1-c1ccc(C(=O)O)cc1` yielded an inhibition of -14.6%. `Cc1ccc(CNC(=O)CCNS(=O)(=O)c2cccc3nonc23)cc1` gave an inhibition of 9.75%. `OCCN1CCN(c2nnc(-c3ccccc3)c3ccccc23)CC1` showed an inhibition of 18.9%. For `CC(C)S(=O)(=O)c1csc(NC(=O)Nc2ccc(Cl)cc2)c1Cl`, the inhibition was -49.4%. With `O=C(NCCN1CCOCC1)c1ccc(/C=C2\Sc3ccccc3N(Cc3ccc(F)cc3)C2=O)cc1` the inhibition was 14%. In the case of `O=c1c2ccccc2nc2n1C1(CCCCC1)Cc1ccccc1-2`, the inhibition is reported as 0.0175%. With `O=C1CCCC2=C1C(c1cccs1)n1nc(SCc3ccccc3)nc1N2` (stereo unspecified) the inhibition was 37.2%. Molecule `Cc1ccc(C(NC(=O)N2CCCC2)C(Cl)(Cl)Cl)cc1F` (stereo unspecified) has an inhibition of 25.2%. In the case of `CC(=O)Nc1ccc(S(=O)(=O)NC2Cc3ccccc3C2)cc1`, the inhibition is reported as -6.02%. With `Cc1nc2cccnc2nc1C` the inhibition was -3.08%. `COc1ccc(Cc2nnc(NC(=O)c3ccc(OC)cc3OC)s2)cc1` gave an inhibition of -62.4%. For `CN(C(=O)c1cc2c(=O)n3ccccc3nc2s1)C1CCCCC1`, the inhibition was -42.4%. `COC(=O)c1cc(=O)n(-c2c(Cl)cc(C(F)(F)F)cc2Cl)[nH]1` showed an inhibition of 29.3%. `Nc1ccc2nn(-c3ccc(Cl)cc3)nc2c1` gave an inhibition of -27.3%.
